Data on 7 compounds can be found in paper PMC5540273 (PLoS ONE, 2017).

Settings in all cases: concentration: 1 μM, replicates: in singlicate; n = 1
For assay [1], the system named is MTOR.
In assay [2] the test system is MUSK.
Assay [3] deals with MYLK2.
Assay [4] concerns MYLK4.
Assay [5] deals with MYLK.
Assay [6] has as its system MYO3A.
Assay [7] deals with MYO3B.
The subject of assay [8] is T1, NDR1.
T1 construct: gene STK38

The test system of assay [9] is NDR2.
In assay [10] the test system is NEK10.
For assay [11], the system named is NEK11.
The subject of assay [12] is NEK1.
Assay [13] relates to NEK2.
Assay [14] relates to NEK3.
Assay [15] has as its system NEK4.
Assay [16] relates to NEK5.
The subject of assay [17] is NEK6.
Assay [18] relates to NEK7.
The test system of assay [19] is NEK9.
The test system of assay [20] is T2, NIK.
T2 construct: gene MAP3K14
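Note: KINOMEscan kinase panel screen.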

Regarding `O=C(NC1CCN(c2ccnc(Nc3ccc(F)cc3)n2)C1)c1cc2ccccc2s1` (centres unmarked) [GSK1379716], the “%Inh” value in assay [1] was 25%; in assay [2], 21%; in assay [3], 4%; in [4], 5%; in [5], 36%; in assay [6], 36%. Further, the “%Inh” value in assay [7] turned out to be 0%; in assay [8], 8%; in assay [9] it was 0%; in assay [10], 19%; in assay [11], 20%; in assay [12] it was 0%. Also, the “%Inh” value was found to be 8% in assay [13]; 9% in assay [14]; 0% in assay [15]; 13% in [16]; 3% in assay [17]; 0% in assay [18]. For the same compound, the entries for the “%Inh” value in assay [19] and in [20] were 17% and 42%, respectively.

In the case of `COc1cc(Nc2nccc(N3CCC(NC(=O)Nc4cccc(C(C)=O)c4)C3)n2)cc(OC)c1OC` (centres unmarked) [GSK1379753], the “%Inh” value is 0% in assay [1]; 18% in assay [2]; 7% in [3]; 1% in assay [4]; 17% in assay [5]; 6% in assay [6]. Also, the “%Inh” value in assay [7] is on record as 0%; in assay [8] it was 8%; in assay [9] it was 0%; in [10], 20%; in assay [11] it was 0%; in assay [12], 58%. Moreover, the “%Inh” value is recorded as 43% in assay [13]; 41% in assay [14]; 30% in assay [15]; 100% in assay [16]; 1% in [17]; 45% in assay [18]. For the same compound, the entries for the “%Inh” value in assay [19] and in assay [20] were 27% and 5%, respectively.

Regarding `CC(C)(C)c1ccc2nccc(Nc3cccc(O)c3)c2c1` [GW856795], the “%Inh” value in [1] amounted to 0%; in [2], 0%; in [3], 0%; in assay [4] it was 0%; in assay [5], 20%; in assay [6] it was 6%. Besides, the “%Inh” value stood at 5% in [7]; 0% in assay [8]; 0% in assay [9]; 0% in assay [10]; 22% in [11]; 0% in assay [12]. The “%Inh” value in assay [13] was 11%; in assay [14], 13%; in assay [15] it was 0%; in assay [16], 0%; in [17] it was 0%; in assay [18] it was 0%. Also, the “%Inh” value is given as 0% in assay [19] and 9% in assay [20].

Regarding `Cl.Cl.NCC(NCc1ccc(-c2ccnc3[nH]ccc23)s1)c1ccccc1` (centres unmarked) [GSK1321565], the “%Inh” value in assay [1] is reported as 43%; in assay [2] it was 13%; in [3] it was 5%; in assay [4] it was 99.8%; in assay [5], 59%; in assay [6] it was 34%. For the same compound, the “%Inh” value in assay [7] is 0%; in assay [8], 53%; in assay [9], 31%; in assay [10], 27%; in assay [11], 13%; in assay [12], 0%. The “%Inh” value in assay [13] is reported as 0%; in assay [14] it was 0%; in [15], 0%; in assay [16] it was 10%; in [17], 0%; in assay [18], 0%. In addition, the “%Inh” value in [19] is listed as 6%; in assay [20], 20%.

As for `O=C(Nc1ccccc1F)NC1CCN(c2ccnc(Nc3ccc(F)cc3)n2)CC1` [GSK1379800], the “%Inh” value in [1] amounted to 17%; in assay [2], 3%; in assay [3] it was 16%; in assay [4], 10%; in [5], 8%; in assay [6] it was 37%. For the same compound, the “%Inh” value in assay [7] is 0%; in assay [8], 7%; in assay [9] it was 0%; in [10], 5%; in [11], 7%; in assay [12] it was 0%. Moreover, the “%Inh” value in [13] was determined as 0%; in assay [14], 13%; in assay [15], 0%; in assay [16], 33%; in assay [17], 0%; in assay [18], 0%. Besides, the “%Inh” value in [19] was 0%; in [20], 9%.

For the compound `COc1cc(Nc2nccc(N3CCC(NC(=O)c4cc5ccccc5s4)C3)n2)cc(OC)c1OC` (centres unmarked) [GSK1379760], the “%Inh” value turned out to be 34% in assay [1]; 1% in assay [2]; 13% in assay [3]; 3% in [4]; 0% in assay [5]; 17% in assay [6]. For the same compound, the “%Inh” value in assay [7] is 0%; in [8] it was 12%; in assay [9], 0%; in assay [10], 18%; in [11] it was 0%; in assay [12], 35%. For the same compound, the “%Inh” value in [13] is 26%; in assay [14], 11%; in assay [15] it was 13%; in [16], 99.5%; in assay [17] it was 27%; in assay [18] it was 37%. The “%Inh” value in [19] was 31%; in [20], 4%.

As for `CC(=O)Nc1nc2cnc(Nc3cc(NC(=O)c4cccc(C5(C#N)CC5)c4Cl)ccc3C)nc2s1`, the “%Inh” value in assay [1] amounted to 4%; in [2], 12%; in [3] it was 0%; in [4], 0%; in assay [5], 0%; in assay [6] it was 0%. Besides, the “%Inh” value is 0% in [7]; 0% in [8]; 0% in [9]; 1% in [10]; 0% in assay [11]; 0% in assay [12]. For the same compound, the “%Inh” value is listed as 0% in assay [13]; 18% in assay [14]; 10% in assay [15]; 0% in assay [16]; 4% in assay [17]; 7% in assay [18]. For the same compound, the results for the “%Inh” value in assay [19] and in [20] were 14% and 0%, respectively.
